Pf growth 48h – inhibits P. falciparum growth in the first generation, 48 h; P. falciparum luciferase growth in erythrocytes, 48 h; Potency, µM (top dose mostly 28.7 µM), most hits filed as inhibitors; actives 5.9% (n = 310,000); AID 504832; active means well fitted inhibition curve with a large enough effect; inconclusive means small, poorly fitted or top-dose-only effect, or another doubt; inactive means no such curve, though single readings can be large or run the other way
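Read-out is firefly luciferase luminescence from an integrated reporter in P. falciparum, so falling signal marks reduced parasite growth. Infected erythrocytes were at 2% hematocrit and 0.1% parasitemia (final) in Albumax-supplemented RPMI 1640.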
Pf growth 96h – P. falciparum growth inhibition at 96 hours. AID 504834. Potency, µM (series often up to 28.7 µM), hits mostly inhibitors. actives 6.9% (n = 320,000). P. falciparum luciferase reporter growth, 96 h; active means well fitted inhibition curve with a large enough effect; inconclusive means small, poorly fitted or top-dose-only effect, or another doubt; inactive means no such curve, though single readings can be large or run the other way
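Two parasite generations (96 h, 37 C, 5% CO2) of compound exposure in infected erythrocytes (0.05% parasitemia, 2% hematocrit). Luciferase-reporter P. falciparum; decreased luminescence indicates inhibited growth, aimed at apicoplast-acting delayed death.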
Shiga inhibitor – Shiga toxin inhibition | actives 9.2% (n = 290,000) | inhibition, % at 38.7 µM | AID 2315 | Vero cells, Shiga toxin protein synthesis inhibition reporter; in the data active means inhibition mostly above about 28%, no sharp cut-off; inactive means mostly below about 43%
Cycloheximide cs – counter-screen hit for Shiga toxin inhibitors, cycloheximide. cell reporter, cycloheximide protein synthesis inhibition counterscreen. max response, %. actives 12% (n = 300,000); in the data active means max response mostly above about 13%, no sharp cut-off; inactive means mostly below about 14%; further: read at 38.3 µM for the half of the compounds with a filed dose
NS1 function inh – blocks influenza NS1 protein function; Potency, µM (highest dose often 46.1 µM); actives 0.4% (n = 270,000); AID 2326; further: actives are rising curves; nearly all actives have a fitted effect of over 50% in size
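Compounds were scored for reversing the slow growth caused by influenza A NS1 in S. cerevisiae, measured by optical density at 600 nm. Assay medium contained 2% galactose at pH 6.0; NS1-free yeast of the same strain were the positive control.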
SARS PLpro yeast – inhibitors of SARS-CoV papain-like protease in yeast | S. cerevisiae expressing SARS-CoV PLpro, growth rescue | Potency, µM (top dose mostly 32.9 µM), hits mostly activators | actives 0.19% (n = 330,000) | AID 485353; further: nearly all actives have a fitted effect of over 55% in size
Each line names hits and unclear results; the compound was inactive in the other large screens. Sampled rows, rich in hits. Any-hit rate of the full collection: about 21%. Unless noted, the call rests on the fitted dose curve.

C/C=C/c1ccc(OCC(=O)Nc2ccncc2)c(OC)c1	Shiga inhibitor 39, Cycloheximide cs 21
COc1ccccc1OC(=O)CCc1nc2ccccc2s1	Pf growth 48h 10.4µM (no result: NS1 function inh)
COc1ccc(N2CSC3=C(C#N)C(c4cc(OC)ccc4OC)CC(=O)N3C2)c(OC)c1 (stereo not drawn)	Pf growth 96h 13µM (no result: Pf growth 48h)
CC(NC(=O)C1CCN(S(=O)(=O)N2CCCCCC2)CC1)c1ccccc1 (stereo not drawn)	Cycloheximide cs 17 (no result: Pf growth 96h)
CCOc1ccc(C(=O)Nc2ncn[nH]2)cc1	Pf growth 96h 2.08µM
COc1ccc2c(c1)C(=O)CC(c1ccc3c(c1)OCCO3)O2 (stereo not drawn)	Shiga inhibitor 61.4, Cycloheximide cs 43.3
COc1ccccc1CNc1ccc(Br)cn1	Pf growth 96h inconclusive, Shiga inhibitor 99.0, Cycloheximide cs 50.3
CCN(CC(=O)Nc1c(F)cccc1F)C(=O)Cc1ccc2c(c1)CCC2	none (no result: Shiga inhibitor, Cycloheximide cs, NS1 function inh)
Cc1cccc(NC2SC(=O)N(c3ccccc3)C2=O)c1 (stereo not drawn)	Shiga inhibitor 71, Cycloheximide cs 53 (no result: Pf growth 96h)
CC(C)NC(=O)c1cc(-c2ccco2)on1	Pf growth 96h inconclusive, Shiga inhibitor 105.7, Cycloheximide cs 32.4
Cc1cc(C(=O)COC(=O)c2cc(O)c3ccccc3c2O)c(C)n1CC1CCCO1 (stereo not drawn)	Pf growth 48h inconclusive, Pf growth 96h inconclusive, Cycloheximide cs 14.4 (no result: NS1 function inh)
CCCCc1ccc(-c2ccc(Br)cc2O)nc1	Shiga inhibitor 85.6, Cycloheximide cs 49.4 (no result: Pf growth 48h)
N#Cc1nc(Cl)c(Cl)c(NN)c1Cl	none
c1ccc(-c2cc3c(-n4cccc4)ncnc3o2)cc1	Shiga inhibitor 101.9, Cycloheximide cs 68.9
N=c1c2ccccc2nnn1-c1ccc(C(F)(F)F)cc1	Pf growth 48h 0.294µM, Pf growth 96h inconclusive, Shiga inhibitor 75.9, Cycloheximide cs 39.9 (no result: NS1 function inh)
Cn1c(/C=N/NC(=O)c2ccccc2Br)nc2ccccc21	Pf growth 48h inconclusive, Pf growth 96h inconclusive, Cycloheximide cs 14.8
CCN(CC(=O)Nc1c(F)cccc1F)C(=O)C1CC(=O)N(CCc2ccccc2)C1 (stereo not drawn)	none (no result: Shiga inhibitor, Cycloheximide cs, NS1 function inh, SARS PLpro yeast)
Oc1c(C(c2ccccc2)N2CCc3ccccc3C2)sc2ncnn12 (stereo not drawn)	Pf growth 48h inconclusive, Pf growth 96h inconclusive
Cc1ccc(-c2noc(-c3ccno3)n2)cc1	Shiga inhibitor 82, Cycloheximide cs 49
Cc1cnc(NC(=O)C2CC=CCC2)s1 (stereo not drawn)	Shiga inhibitor 45.1, Cycloheximide cs 24.0
CC1CCN(C(=S)NCCc2ccccc2)CC1	Shiga inhibitor 82, Cycloheximide cs 30 (no result: Pf growth 48h)
O=C(Nc1cc(C(F)(F)F)ccc1N1CCOCC1)c1ccc2ccccc2n1	Pf growth 96h inconclusive, Cycloheximide cs 23
Cc1cccc(/C=C(\C(=O)C(=O)O)c2ccc3ccccc3n2)c1	Shiga inhibitor 62, Cycloheximide cs 46 (no result: NS1 function inh)
O=C(NNC(=S)NC(=O)c1ccc(F)cc1)c1cccnc1	Pf growth 48h inconclusive
O=C(O)COCC(=O)N1CCN(C2c3ccccc3-c3ccccc32)CC1	none
COCCNC(=O)Cn1cnc2c(cnn2-c2ccc(C)cc2)c1=O	Pf growth 96h inconclusive
Cc1csc(/N=C/c2ccc([N+](=O)[O-])cc2)n1	none
COc1cc(C2NC(=O)NC(C)=C2C(C)=O)ccc1O (stereo not drawn)	none
Cc1cc(Cl)ccc1NC(=O)CN1C(=O)C(=O)N(C2CCCC2)C1=O	Pf growth 48h inconclusive (no result: Shiga inhibitor, Cycloheximide cs, NS1 function inh)
Cc1cccc(OCC(=O)Nc2ccc(S(=O)(=O)Nc3onc(C)c3C)cc2)c1C	Pf growth 96h inconclusive
Cc1ccc(CN2CCN(C(=O)CC(C)C)CC2)cc1	Pf growth 96h inconclusive (no result: Shiga inhibitor)
O=C(CNS(=O)(=O)c1ccccc1)OCC(=O)c1ccc(OC(=O)c2ccccc2)cc1	Shiga inhibitor 32, Cycloheximide cs 15
Cn1c(N)c(C(=O)CSc2nnc(Cc3cccs3)n2C2CC2)c(=O)n(C)c1=O	Pf growth 48h 5.2µM, Pf growth 96h 3.3µM (no result: Shiga inhibitor, Cycloheximide cs, NS1 function inh)
Cc1cccc(NC(=O)CCS(=O)(=O)c2ccc(Cl)cc2)c1	none
COc1ccc(-c2cc(=O)n(CCC#N)[nH]2)cc1	Pf growth 96h 7.38µM
Cc1ccc(C)c2sc(N)nc12	Pf growth 96h inconclusive
COc1ccccc1NC(=O)COC(=O)c1ccc(S(=O)(=O)N2CCCCCC2)cc1	none (no result: Pf growth 48h, Pf growth 96h, Shiga inhibitor, Cycloheximide cs, NS1 function inh)
Cc1ccc(CCNC(=O)c2sc3nc4n(c(=O)c3c2C)CCC4)cc1	none
CC/C(=N\N1CCCCCC1)c1c(O)n(-c2ccccc2C)c(=O)[nH]c1=O	Pf growth 48h inconclusive, Pf growth 96h 4.7µM
CC(=O)NC(Cc1ccccc1F)C(=O)NC1CCN(C(=O)Nc2ccc(C)cc2)CC1 (stereo not drawn)	none
O=C(O)c1ccc(Cn2cnc3sc4c(c3c2=O)CCCC4)cc1	none
Cc1c(Cl)c([N+](=O)[O-])nn1CCCC(=O)Nc1ccc(Cl)cc1Cl	Pf growth 96h 12µM
Fc1ccc(-n2nnc(-c3cnc4ccccc4c3)n2)cc1	Shiga inhibitor 62.2, Cycloheximide cs 46.2
CN1CCN(c2ccccc2NC(=O)c2ccc(-c3ccc(Br)cc3)o2)CC1	Pf growth 48h 13.1µM
C/C(=N\NC(=O)c1ccncc1)c1ccc(N(C)C)cc1	none (no result: NS1 function inh)
O=C(Cn1nnc(-c2ccc(S(=O)(=O)N3CCCC3)cc2)n1)Nc1ccccc1-n1cccc1	Pf growth 48h 9.3µM, Pf growth 96h inconclusive
O=c1c(-c2c(O)cc(O)c3c(=O)cc(-c4ccc(O)cc4)oc23)c(-c2ccc(O)cc2)oc2cc(O)cc(O)c12	none
COc1ccccc1C(=O)Nc1ccnn1C1CCN(Cc2cnn(C)c2C)CC1	Pf growth 96h 6.6µM
COc1ccc(N(CC(=O)NCCc2ccc(OC)c(OC)c2)S(=O)(=O)c2ccc(OC)c(OC)c2)cc1	none
O=C(c1cccc(N2C(=O)C3C4C=CC(C4)C3C2=O)c1)N1CCN(c2ccccc2)CC1 (stereo not drawn)	Pf growth 96h inconclusive (no result: NS1 function inh)
CC1CCCCN1CCNC(=O)C1CCCN(S(=O)(=O)c2cccc3nsnc23)C1 (stereo not drawn)	Pf growth 48h inconclusive
O=C(CCC(=O)Nc1ccccc1)NNC(=O)COc1ccccc1	none
COc1ccc(C(c2sc3ncnn3c2O)N2CC(C)OC(C)C2)cc1OC (stereo not drawn)	Cycloheximide cs 16.8
COc1ccc2[nH]c3c(c2c1)CCN1C(=O)C(CC(=O)NCc2cccc(C(F)(F)F)c2)C[C@H](C(=O)N2CCCCC2)[C@@]31CCc1ccccc1 (stereo partly drawn)	none (no result: Pf growth 48h, Pf growth 96h, Shiga inhibitor, Cycloheximide cs, NS1 function inh)
CC(C)(C)C(=O)O/N=C(\N)COc1cccc(Cl)c1	Pf growth 48h inconclusive, Pf growth 96h inconclusive, Shiga inhibitor 99.4, Cycloheximide cs 44.0
CCOC(=O)c1c(NC(=O)C2COc3ccccc3O2)sc(C)c1C (stereo not drawn)	Pf growth 48h 5.9µM

Compound activity deposited in PubChem BioAssay by National Center for Advancing Translational Sciences (NCATS).
